Article PMC12136788
Positions count from the first letter of the chain named. Whole data set: some 5,800 sequences, median “enrichment r” near 0.54, cut for the highest 2% near 16. This is one part of a sample in which the highest values are shown more often than they occur.

B1: ENSG00000070961:be:win_4001|3pUTR|ENSG00000070961|bound_else_gene|NA|bound_elsewhere_windowed (ssRNA)
RNA: GGGAGUUCUACAGUCCGACGAUCAGUAAAACUGGGCAAGACAAAGAGCCCUGGAUCGUUGAAUUGAUAGUUUAAUUUCUGCUGUUGGCUGUUAAUAAUUUGGAUUAUUUAUGUUUAUAAAUGAUACAGAUCUGUUUACAAGGUCAACAGAGGAUUGAGCAUCA
B2: ENSG00000005810:stop:overlap|stop_codon|ENSG00000005810|stop_codon|NA|stop_codon (ssRNA)
RNA: GGGAGUUCUACAGUCCGACGAUCCACCCACUGGGGAAGAGUUUGCUCUGGGAUGUGGAGUGUGCAGAAAUGCCCACACUUUUUAGAACACGCAGAUCCUUUGUCUACAGAGAGAAAAAUUGCCUUCAUCCCCCAAGAGGAUGCCAACAGAGGAUUGAGCAUCA
B3: chr2:105361111:105361195:-|3pUTR|ENSG00000115641|msi1_unk|total|mutant (ssRNA)
RNA: GGGAGUUCUACAGUCCGACGAUCCUUUCUCACCCAGGCAAUCUUGCCUUCUGGUUUCUUCCAGCCACAUUGAGACUUUCUUCCCGUGCUUUUCAGUGAUACUCACGUUUGCUUAAACCCUUCCGUGCUUUGUGACCGUUCAGUCAACAGAGGAUUGAGCAUCA
B4: chr10:62094764:62094865:+|3pUTR|ENSG00000150347|msi1|FALSE|unique (ssRNA)
RNA: GGGAGUUCUACAGUCCGACGAUCGAUGAACUCCCCAACCCACUGUGCCCCUCCCGCAACACUACCAGUAGACUUUAGAACCAUAGUUAACUAAGUCUUUUACCUCUGAGAUACUUAAUUCUGGGAAAAUUGGUGACAAUUUUCCAACAGAGGAUUGAGCAUCA
B5: chrX:85861749:85861850:-|3pUTR|ENSG00000188419|msi1|total|mutant (ssRNA)
RNA: GGGAGUUCUACAGUCCGACGAUCCUAAUUUAAAAUUUCAGAAAAUGCUAUUAAAGAAUUUUGAUUCAAGUAUUUAAACUGUUCCGUUAUGCAUGCUUCUUAUUAACCGAAAAUGAUAAUACCAUUCCGUUCCGUGAUCAGUAUCAACAGAGGAUUGAGCAUCA
B6: chr8:9779869:9779970:+|3pUTR|ENSG00000173273|msi1|FALSE|unique (ssRNA)
RNA: GGGAGUUCUACAGUCCGACGAUCGGAAUUUCUAGCUUUUCAAGCAGCAUAAGUAGAAUCAACAUUAGGAUGUUUUCAUGAAAUAGCAUCCUUAUACUUCUUUGAGCUUGAUGUUAGUGGCUAGACUGAUUUCCCUUUGCUCUCCAACAGAGGAUUGAGCAUCA
B7: chrX:85861749:85861850:-|3pUTR|ENSG00000188419|msi1|FALSE|unique (ssRNA)
RNA: B5 RNA with C83U, C84A, C126U, C127A, C131U, C132A
B8: chr11:62152232:62152344:+|3pUTR|ENSG00000149503|unk|total|mutant (ssRNA)
RNA: GGGAGUUCUACAGUCCGACGAUCUGCUCUGUAAACCGUUGUUUUAAUUCCGCUGAAUGUCCGCAUUUCCGUCUUUGGCAUUUCCGCGUUUGGGAGGCCGAUUAAUAAAGUAUAUUCCUUCAAGCCUGCUGUUGAUACCAUGAACAACAGAGGAUUGAGCAUCA
B9: ENSG00000198589:be:win_9701|3pUTR|ENSG00000198589|bound_else_gene|NA|bound_elsewhere_windowed (ssRNA)
RNA: GGGAGUUCUACAGUCCGACGAUCCAAGGAUUUGGAAUGAACAAUUCAGUUUGACAGAAAAAGCUGAAUAAAAUGGCAUCUGUAAUUGAAUUGUUGGAAAUGCCUUUUUUGCUCCUAAAUUUUAAACAUCAUUAAUAAAAUAAUCAACAGAGGAUUGAGCAUCA
B10: ENSG00000070961:be:win_4401|3pUTR|ENSG00000070961|bound_else_gene|NA|bound_elsewhere_windowed (ssRNA)
RNA: GGGAGUUCUACAGUCCGACGAUCGUUAUGACAUCUGUCCUAAUUAGUUUCUUAAAUACAUUUACUACUUAAUGGUUUUGAAGCAACUGUUUAAUUUUUAAAAUUUUUGAAAACUUGCUAAUAACCUUUUGUUCAGAAUUUAGUCAACAGAGGAUUGAGCAUCA
B11: chr5:136976780:136976881:-|3pUTR|ENSG00000152377|msi1|FALSE|unique (ssRNA)
RNA: GGGAGUUCUACAGUCCGACGAUCCUUAAAUUAGCAUGUUCCAAUCCAGUCGGCAUUGCCUGAAUACAGUAGCAUCAUACCUAUAGUUGGUCUUAGAUAAGAAAUGAACUACUUGAUAUAGCAAAGUCCUUUGGCUUCGUAAAUCAACAGAGGAUUGAGCAUCA
B12: chr5:136976780:136976881:-|3pUTR|ENSG00000152377|msi1|total|mutant (ssRNA)
RNA: B11 RNA with U31C, A32C, U69C, A70C, U83C, A84C, U93C, A94C, U118C, A119C
B13: ENSG00000013293:stop:overlap|stop_codon|ENSG00000013293|stop_codon|NA|stop_codon (ssRNA)
RNA: GGGAGUUCUACAGUCCGACGAUCAACACAAACAGAACUCAGAGGCCCUGAUUGCAAAUGAUGAGUUAGAUUACUCUCCAGAGUAGGAGAAACACACAAGUGGGUAGAAAUGGUGAUGACUGAUUUUCAGUAACUUAACCUGUGCAACAGAGGAUUGAGCAUCA
B14: chr11:62152232:62152344:+|3pUTR|ENSG00000149503|unk|FALSE|unique (ssRNA)
RNA: GGGAGUUCUACAGUCCGACGAUCUGCUCUGUAAAUAGUUGUUUUAAUUUAGCUGAAUGUUAGCAUUUUAGUCUUUGGCAUUUUAGCGUUUGGGAGGUAGAUUAAUAAAGUAUAUUCCUUCAAGCCUGCUGUUGAUACCAUGAACAACAGAGGAUUGAGCAUCA
B15: ENSG00000071054:stop:overlap|stop_codon|ENSG00000071054|stop_codon|NA|stop_codon (ssRNA)
RNA: GGGAGUUCUACAGUCCGACGAUCCUGGUGGCAGCAGUCAGGUUUAUUUCAUGACCUUAGGCAGGACUUCUCUUCUGAGCUGGUAGAAGCAGUGUGAUCCAGGGAUUACUGGCCUCCAGAGUCUUCAAGAUCCUGAGAACUUGGCAACAGAGGAUUGAGCAUCA

Biological target: MSI1 full-length (mouse, UniProt Q61474 1-362)
Assay: nsRBNS (natural sequence RNA bind-n-seq); RBNS binding buffer (assumed for nsRBNS): 25 mM Tris pH 7.5, 150 mM KCl, 3 mM MgCl2, 0.01% Triton X-100, 500 ug/ml BSA, 20 U/ml SUPERase-In, 4 C; UNK is unkempt and MSI1 is Musashi-1; names of the RNAs are library labels; protein concentration not given here; high values mean tight binding

MSI1 full-length, sequence (Q61474 whole entry): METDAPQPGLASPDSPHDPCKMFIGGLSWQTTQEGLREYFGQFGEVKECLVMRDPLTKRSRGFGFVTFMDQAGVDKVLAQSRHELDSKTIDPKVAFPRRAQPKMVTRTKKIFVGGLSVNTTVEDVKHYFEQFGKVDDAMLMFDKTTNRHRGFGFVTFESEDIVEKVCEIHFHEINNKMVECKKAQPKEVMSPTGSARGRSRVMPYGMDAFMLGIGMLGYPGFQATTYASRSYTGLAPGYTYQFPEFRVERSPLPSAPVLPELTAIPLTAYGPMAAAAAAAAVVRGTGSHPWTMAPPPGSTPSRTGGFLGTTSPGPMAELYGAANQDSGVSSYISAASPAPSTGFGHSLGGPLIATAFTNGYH

Compared with B1, B2 is lower in binding signal: 0.47 enrichment R for the first, 0.439 enrichment R for the second.

First: B3
Second: B4
The binding signal of the first is lower: 0.426 enrichment R for the first, 12.5 enrichment R for the second.

First: B5
Second: B6
The binding signal of the first is higher: 0.789 enrichment R for the first, 0.275 enrichment R for the second.

Compared with B7, B8 is lower in binding signal: 54.6 enrichment R for the first, 0.406 enrichment R for the second.

Compared with B9, B10 is higher in binding signal: 0.605 enrichment R for the first, 3.8 enrichment R for the second.

First: B11
Second: B12
The binding signal of the first is higher: 71.2 enrichment R for the first, 0.478 enrichment R for the second.

Compared with B13, B14 is higher in binding signal: 18.5 enrichment R for the first, 70 enrichment R for the second.

B15 gave a binding signal of 0.605 enrichment R.
